# Experimental data from PubChem BioAssay AID2763 (National Center for Advancing Translational Sciences (NCATS), 2010).
# Results filed as inconclusive are left out. Where a call stands in place of a potency, no number is given. Calls of active or inactive are those of the source. Calls come from the whole dose curve; as a rule, active = well fitted inhibition curve with a large enough effect; inconclusive = small, poorly fitted or top-dose-only effect, or effect the other way; inactive = no such curve, though single readings can be large or run the other way.
# Experiment: Concentration response confirmation VP16 counterscreen for inhibitors of ROR gamma transcriptional activity; note: nearly all actives have a fitted effect of over 70% in size
# Conditions: Drosophila S2 Gal4-VP16 UAS-luciferase, luminescence, 20 h; series mostly up to 46.1 µM
# Outline: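 Drosophila Schneider cells stably carrying Gal4-VP16 under metallothionein promoter plus UAS-Photinus luciferase. Compound preincubated 1 hr, then 700 uM copper sulfate induction for 20 hr at ambient temperature; luminescence read.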
# Potency is the fitted concentration of half-maximal effect.
row,Compound,Potency
1,C=CCNc1nc(Nc2ccc([N+](=O)[O-])cc2)nc(N2CCCC2)n1,19.9 µM (active)
2,Cc1c(CCC(=O)N[C@@H](CC(C)C)C(=O)O)c(=O)oc2cc3oc4c(c3cc12)CCCC4,4.99 µM (active)
3,Fc1cccc2sc(Nc3nnc(-c4ccco4)o3)nc12,6.28 µM (active)
4,COC1CCCCC1Nc1cc(C)ccc1C (stereo not given),inactive
5,COc1cccc(CNS(=O)(=O)c2ccc3c(c2)CCN3C(=O)C2CC2)c1,inactive
6,CCOC(=O)[C@@H]1[C@H]2COc3cc(OC)ccc3[C@@H]2N2C(=O)N(c3ccc(C)cc3)C(=O)[C@@]12C,inactive
7,CCN1CCN(CCC(=O)Nc2ccccc2)CC1,inactive
8,CCCCc1nnc(NC(=O)CS(=O)(=O)Cc2ccccc2)s1,inactive
9,CCOc1cccc(-c2cc(-c3n[nH]c(=S)n3CC)c3ccccc3n2)c1,inactive
10,Cc1cc(C)nc(-n2nc(C)cc2NC(=O)CNC(C)c2ccccc2)n1 (stereo not given),19.9 µM (active)
11,Cc1cc(NC(=S)NC(=O)/C=C/c2ccc(S(=O)(=O)N3CCOCC3)cc2)ccc1Br,11.2 µM (active)
12,CCCCCCn1ccc(=N)cc1,11.2 µM (active)
13,COc1ccc2nc(N3C(=O)CNC3=S)sc2c1,8.88 µM (active)
14,O=C(NC(=S)Nc1nc(-c2ccc(Br)cc2)cs1)c1cccnc1,inactive
15,COc1ccc2oc(=O)c(C(=O)Nc3ccccc3C)cc2c1,7.91 µM (active)
16,O=C(COc1ccccc1)NNc1nc2c(F)cccc2s1,inactive
17,O=C(CCCOc1ccccc1)Nc1nc2ccccc2[nH]1,inactive
18,COc1ccc(-c2nc(CS(=O)(=O)CC(=O)NCCc3ccc(C)cc3)c(C)o2)cc1,inactive

row,Compound,Potency
1,CC(C)(C)c1cc(C(=O)N2CCc3ccccc32)ccn1,inactive
2,c1csc(CCNc2ncnc3sc4c(c23)CCC4)c1,25 µM (active)
3,O=C(O)/C=C/C(=O)Nc1ccccc1SC(F)(F)F,inactive
4,Cc1nnc(SCC(=O)Nc2ccc(S(=O)(=O)Nc3ccc(Cl)nn3)cc2)s1,inactive
5,Cc1ccc(NC(=O)CCN2CCN(C)CC2)cc1,inactive
6,COc1ccc(Cl)c(Cn2c(NCc3ccco3)nc3c2c(=O)n(C)c(=O)n3C)c1,1.99 µM (active)
7,CNc1cc(C(F)(F)F)nc(-c2ccccn2)n1,8.88 µM (active)
8,S=c1[nH]nc(-c2ccc(Cl)cc2Cl)n1-c1ccc2c(c1)OCCO2,inactive
9,Oc1ccc(COCc2ccccc2)c2cccnc12,2.5 µM (active)
10,c1ccc(-c2ncc3c(ccc4ccccc43)n2)cc1,8.88 µM (active)
11,CN(C)S(=O)(=O)c1ccc(NC(=O)/C=C/c2ccccc2Cl)cc1,inactive
12,CCn1cc(C(=O)O)c(=O)c2cnc(N3CCN(C(=S)NC(=O)c4ccccc4)CC3)nc21,inactive
13,Cc1ccccc1C(=O)OC1OC(=O)C(Cl)=C1Nc1ccccc1 (stereo not given),inactive
14,O=C(CSc1nc2ccc(NC(=O)CSc3nnnn3Cc3ccccc3)cc2s1)Nc1ccccc1,inactive
15,CCN1C(=O)/C(=C/c2ccc(N3CCCC3)cc2)NC1=S,9.96 µM (active)
16,COc1ccc(C(=O)Nc2scc(-c3ccc(Cl)cc3Cl)c2C(N)=O)cc1,inactive
17,CCN(CC)C1CC(=O)N(c2cccc(C)c2)C1=O (stereo not given),25 µM (active)
